Results taken from the supplement of paper PMC10849652.
About 7,900 targets were measured; listed, in parts, are those with a hit and a random draw of the rest. About 0.6% of all pairs of compound and target were hits.

Compound: CS(=O)(=O)N1CCN(Cc2cc3nc(-c4cccc5[nH]ncc45)nc(N4CCOCC4)c3s2)CC1 [pictilisib]
Experiment: log2 fold change, soluble protein after heating vs DMSO (PISA); higher = thermal stabilisation; K562 cells, 10 uM, 30 min; active = over 0.2 and 3.5 SD of the protein, either way, in both replicates (recomputed)
How it was run: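 K562 cells at 2×10^6 cells/mL were treated with 10 μM compound for 30 min. Aliquots were heated for 3 min across 48°C-58°C, pooled, and extracted in PBS with 0.5% NP-40 at 4°C; soluble protein was the supernatant after 21,000xg for 90 min. Soluble protein was quantified by TMTpro 16plex LC-MS/MS with channel sums equalised, and reported as log2 fold change in thermal stability against DMSO controls, with values from duplicates.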

Chain of UniProt Q9NQR1 (Q9NQR1 whole entry, looked up): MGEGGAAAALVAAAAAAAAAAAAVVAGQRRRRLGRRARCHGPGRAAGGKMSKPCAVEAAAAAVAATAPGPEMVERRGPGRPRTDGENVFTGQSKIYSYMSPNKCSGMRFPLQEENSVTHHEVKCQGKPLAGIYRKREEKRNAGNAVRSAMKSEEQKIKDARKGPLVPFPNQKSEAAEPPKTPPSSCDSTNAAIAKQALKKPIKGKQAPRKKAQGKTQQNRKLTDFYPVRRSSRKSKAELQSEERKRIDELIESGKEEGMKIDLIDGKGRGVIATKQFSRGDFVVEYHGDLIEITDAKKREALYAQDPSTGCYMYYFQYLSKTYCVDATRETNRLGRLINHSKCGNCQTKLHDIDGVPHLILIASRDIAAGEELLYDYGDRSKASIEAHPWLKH
Chain of UniProt Q13164 (Q13164 whole entry, looked up): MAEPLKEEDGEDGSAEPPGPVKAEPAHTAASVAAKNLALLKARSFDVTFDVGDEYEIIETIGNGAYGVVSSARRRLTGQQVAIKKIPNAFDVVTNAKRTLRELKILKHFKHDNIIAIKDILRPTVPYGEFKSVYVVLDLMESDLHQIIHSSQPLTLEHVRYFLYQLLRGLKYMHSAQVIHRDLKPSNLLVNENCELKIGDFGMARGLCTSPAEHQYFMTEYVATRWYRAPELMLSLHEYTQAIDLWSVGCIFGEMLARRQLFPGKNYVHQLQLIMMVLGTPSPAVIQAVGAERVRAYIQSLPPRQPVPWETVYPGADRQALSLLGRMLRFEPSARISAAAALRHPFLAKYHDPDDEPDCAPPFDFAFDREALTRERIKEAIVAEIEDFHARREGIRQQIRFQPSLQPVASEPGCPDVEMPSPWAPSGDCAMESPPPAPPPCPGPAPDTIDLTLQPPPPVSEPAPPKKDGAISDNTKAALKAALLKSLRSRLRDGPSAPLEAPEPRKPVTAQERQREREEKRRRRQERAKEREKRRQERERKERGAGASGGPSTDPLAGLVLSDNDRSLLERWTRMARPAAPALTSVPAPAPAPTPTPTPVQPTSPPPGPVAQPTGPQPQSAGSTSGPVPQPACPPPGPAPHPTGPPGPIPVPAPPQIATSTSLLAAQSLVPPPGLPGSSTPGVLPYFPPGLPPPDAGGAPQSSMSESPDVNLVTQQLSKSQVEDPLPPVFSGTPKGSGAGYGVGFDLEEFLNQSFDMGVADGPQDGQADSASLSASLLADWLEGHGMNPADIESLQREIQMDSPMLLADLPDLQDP
Chain of UniProt Q9BQD3 (Q9BQD3 whole entry, looked up): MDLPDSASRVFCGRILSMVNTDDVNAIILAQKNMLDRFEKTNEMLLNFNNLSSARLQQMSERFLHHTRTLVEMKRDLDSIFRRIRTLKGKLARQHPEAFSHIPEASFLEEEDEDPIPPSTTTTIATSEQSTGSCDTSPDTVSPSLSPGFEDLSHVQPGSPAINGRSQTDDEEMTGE
Chain of UniProt Q2M2Z5 (Q2M2Z5 whole entry, looked up): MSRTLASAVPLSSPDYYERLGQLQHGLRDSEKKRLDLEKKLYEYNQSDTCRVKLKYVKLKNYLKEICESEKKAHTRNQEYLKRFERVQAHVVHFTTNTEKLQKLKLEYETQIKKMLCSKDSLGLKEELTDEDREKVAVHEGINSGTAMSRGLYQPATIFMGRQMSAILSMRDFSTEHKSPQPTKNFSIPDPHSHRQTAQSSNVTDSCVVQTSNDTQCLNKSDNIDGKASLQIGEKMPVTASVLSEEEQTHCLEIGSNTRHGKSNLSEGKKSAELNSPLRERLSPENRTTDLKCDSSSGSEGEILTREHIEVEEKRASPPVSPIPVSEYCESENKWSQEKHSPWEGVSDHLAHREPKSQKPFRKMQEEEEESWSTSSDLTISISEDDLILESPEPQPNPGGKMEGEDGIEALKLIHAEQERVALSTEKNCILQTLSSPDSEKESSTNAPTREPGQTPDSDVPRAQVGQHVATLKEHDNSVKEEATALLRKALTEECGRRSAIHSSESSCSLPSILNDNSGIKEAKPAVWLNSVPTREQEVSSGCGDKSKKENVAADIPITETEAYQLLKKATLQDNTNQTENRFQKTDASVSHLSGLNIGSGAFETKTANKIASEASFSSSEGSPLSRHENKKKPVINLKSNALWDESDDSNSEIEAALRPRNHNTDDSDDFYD
Chain of UniProt Q9H3U5 (Q9H3U5 whole entry, looked up): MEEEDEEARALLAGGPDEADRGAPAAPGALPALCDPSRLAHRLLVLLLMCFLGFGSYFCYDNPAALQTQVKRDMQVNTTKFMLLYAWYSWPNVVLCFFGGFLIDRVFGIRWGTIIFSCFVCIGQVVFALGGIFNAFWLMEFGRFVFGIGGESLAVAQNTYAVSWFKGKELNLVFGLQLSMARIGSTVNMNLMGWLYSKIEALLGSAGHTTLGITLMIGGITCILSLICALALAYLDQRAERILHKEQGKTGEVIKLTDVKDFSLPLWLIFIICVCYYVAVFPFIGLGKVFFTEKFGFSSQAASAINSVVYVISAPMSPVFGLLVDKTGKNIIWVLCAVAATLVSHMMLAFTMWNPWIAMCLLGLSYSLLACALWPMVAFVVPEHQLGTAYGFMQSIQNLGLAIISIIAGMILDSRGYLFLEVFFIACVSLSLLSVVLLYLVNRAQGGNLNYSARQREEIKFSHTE
Chain of UniProt Q86VI4 (Q86VI4 whole entry, looked up): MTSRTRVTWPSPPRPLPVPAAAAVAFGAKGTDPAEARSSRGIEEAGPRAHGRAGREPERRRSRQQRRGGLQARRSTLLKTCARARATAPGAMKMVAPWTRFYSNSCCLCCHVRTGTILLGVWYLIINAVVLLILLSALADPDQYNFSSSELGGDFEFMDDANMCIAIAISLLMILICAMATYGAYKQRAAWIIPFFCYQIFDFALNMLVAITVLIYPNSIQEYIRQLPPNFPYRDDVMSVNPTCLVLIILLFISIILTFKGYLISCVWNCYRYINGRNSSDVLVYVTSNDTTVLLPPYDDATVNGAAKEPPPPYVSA
Chain of UniProt P43361 (P43361 whole entry, looked up): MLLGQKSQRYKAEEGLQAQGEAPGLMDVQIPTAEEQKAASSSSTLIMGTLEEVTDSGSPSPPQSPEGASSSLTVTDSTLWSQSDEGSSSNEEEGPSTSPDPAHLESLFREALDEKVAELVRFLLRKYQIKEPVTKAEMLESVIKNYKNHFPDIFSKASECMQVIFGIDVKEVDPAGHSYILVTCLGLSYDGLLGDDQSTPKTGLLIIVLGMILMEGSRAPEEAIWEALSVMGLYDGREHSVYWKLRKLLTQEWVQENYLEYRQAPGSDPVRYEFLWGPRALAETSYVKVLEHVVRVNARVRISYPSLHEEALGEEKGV
Chain of UniProt Q32MZ4 (Q32MZ4 whole entry, looked up): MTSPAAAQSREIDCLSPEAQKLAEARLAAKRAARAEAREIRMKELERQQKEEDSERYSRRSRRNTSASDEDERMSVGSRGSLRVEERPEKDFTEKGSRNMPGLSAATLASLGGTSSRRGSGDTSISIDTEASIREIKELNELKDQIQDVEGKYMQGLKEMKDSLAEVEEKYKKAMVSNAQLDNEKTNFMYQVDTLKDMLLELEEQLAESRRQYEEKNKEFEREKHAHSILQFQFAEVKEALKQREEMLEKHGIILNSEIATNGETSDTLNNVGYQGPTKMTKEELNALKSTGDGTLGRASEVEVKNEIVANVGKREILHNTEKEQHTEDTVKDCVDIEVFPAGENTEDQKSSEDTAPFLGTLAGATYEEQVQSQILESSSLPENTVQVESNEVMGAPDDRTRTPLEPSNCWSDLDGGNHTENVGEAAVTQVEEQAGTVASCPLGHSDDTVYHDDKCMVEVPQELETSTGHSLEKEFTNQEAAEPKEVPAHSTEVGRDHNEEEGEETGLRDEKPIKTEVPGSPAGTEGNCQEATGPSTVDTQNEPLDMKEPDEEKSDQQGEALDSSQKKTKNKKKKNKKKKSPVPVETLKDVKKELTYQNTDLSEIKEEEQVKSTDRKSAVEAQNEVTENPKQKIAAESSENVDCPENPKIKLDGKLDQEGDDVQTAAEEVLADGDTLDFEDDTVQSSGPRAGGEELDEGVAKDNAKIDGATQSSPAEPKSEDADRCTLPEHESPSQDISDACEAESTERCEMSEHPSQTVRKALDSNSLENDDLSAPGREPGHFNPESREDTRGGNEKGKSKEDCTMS
Chain of UniProt Q9BQK8 (Q9BQK8 whole entry, looked up): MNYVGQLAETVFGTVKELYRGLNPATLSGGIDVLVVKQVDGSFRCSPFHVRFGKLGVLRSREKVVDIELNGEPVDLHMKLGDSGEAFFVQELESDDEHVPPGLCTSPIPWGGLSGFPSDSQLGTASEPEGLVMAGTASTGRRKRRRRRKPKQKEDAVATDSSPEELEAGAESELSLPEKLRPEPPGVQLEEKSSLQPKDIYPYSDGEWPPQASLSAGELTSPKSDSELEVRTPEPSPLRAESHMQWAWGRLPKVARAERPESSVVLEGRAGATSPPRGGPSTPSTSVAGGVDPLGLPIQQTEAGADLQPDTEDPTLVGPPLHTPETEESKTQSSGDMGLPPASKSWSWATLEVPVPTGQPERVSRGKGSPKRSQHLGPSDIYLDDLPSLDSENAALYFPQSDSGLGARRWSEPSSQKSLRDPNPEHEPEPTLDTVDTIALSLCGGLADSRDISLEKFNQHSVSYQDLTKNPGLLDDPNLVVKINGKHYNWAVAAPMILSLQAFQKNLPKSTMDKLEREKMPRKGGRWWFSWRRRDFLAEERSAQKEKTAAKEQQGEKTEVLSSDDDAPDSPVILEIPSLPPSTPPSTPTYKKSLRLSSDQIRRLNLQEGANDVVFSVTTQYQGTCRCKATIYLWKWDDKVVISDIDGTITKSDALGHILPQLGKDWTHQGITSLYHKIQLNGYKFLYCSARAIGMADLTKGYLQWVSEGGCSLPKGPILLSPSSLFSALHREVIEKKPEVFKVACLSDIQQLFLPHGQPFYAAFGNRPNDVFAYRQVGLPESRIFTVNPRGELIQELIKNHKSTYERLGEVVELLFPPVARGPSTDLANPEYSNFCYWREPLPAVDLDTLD
Chain of UniProt O15243 (O15243 whole entry, looked up): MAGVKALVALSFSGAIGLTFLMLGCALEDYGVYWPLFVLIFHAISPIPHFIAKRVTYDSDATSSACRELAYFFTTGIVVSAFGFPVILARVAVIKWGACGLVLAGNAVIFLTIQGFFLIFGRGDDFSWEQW

Target	log2 fold change
MAPK11 (UniProt Q15759)	0.068 (inactive)
ITM2C (UniProt Q9NQX7)	-0.149 (inactive)
MGRN1 isoform 2 (UniProt O60291)	-0.004 (inactive)
MFSD12 isoform 3 (UniProt Q6NUT3)	0.069 (inactive)
LRRFIP1 isoform 4 (UniProt Q32MZ4)	-0.046 (inactive)
KLHL18 (UniProt O94889)	0.09 (inactive)
MCOLN3 (UniProt Q8TDD5)	0.044 (inactive)
KMT2C isoform 3 (UniProt Q8NEZ4)	0.229 (inactive)
LEPROT (UniProt O15243)	-0.212 (inactive)
IKZF1 (UniProt R9R4D9)	0.059 (inactive)
LMBRD1 (UniProt Q9NUN5)	-0.03 (inactive)
LPIN3 isoform 2 (UniProt Q9BQK8)	0.147 (inactive)
LAPTM4B (UniProt Q86VI4)	0.017 (inactive)
KMT5A (UniProt Q9NQR1)	0.368 (inactive)
KIZ (UniProt Q2M2Z5)	-0.215 (inactive)
MAGEA8 (UniProt P43361)	0.145 (inactive)
IP6K1 (UniProt Q92551)	0.13 (inactive)
KXD1 (UniProt Q9BQD3)	0.063 (inactive)
MFSD1 isoform 6 (UniProt Q9H3U5)	0.055 (inactive)
MAPK7 (UniProt Q13164)	0.108 (inactive)
